The values below come from PubChem BioAssay AID1063 (University of Pittsburgh Molecular Library Screening Center, 2008).

Screen size: about 200,000 compounds; about 18,000 (9%) were called active. For the sample, actives were picked, then their nearest neighbours and some compounds at random. Unmarked numbers belong to inactive results. Rule as the data show it: active = inhibition above about 50%; inactive = the rest.

The assay can be described thus: antileishmanial activity against promastigotes – primary screen (AID 1063).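 Also: promastigotes grown with compound for 44 hours at 28 °C.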 As to conditions: Leishmania major promastigotes, resazurin fluorescence viability; at 10 µM; hits give high values.
As a reminder, the inhibition is the relative decrease from the control value, in per cent. In the case of `Cc1cc(C)nc(Nc2ncn[nH]2)n1`, the inhibition is -7.12%.

`CN(C)CCOCCOc1ccc(Cl)c2ccccc12`: the inhibition was 98.1% (active).

Regarding `CCc1cccc(C)c1NC(=S)N(CCCN1CCN(C)CC1)Cc1cccs1`, the inhibition was 22.3%.

`Cc1ccc(NC(=O)CSc2nnc(COc3ccccc3C)o2)cc1`: the inhibition is -2.82%.

`O=C1N(c2ccc(Cl)cc2)C(c2ccc(Cl)cc2)N2CCCN12` (stereo unspecified): the inhibition was -2.86%.

On to `COc1cccc(N2CC(C(=O)Nc3c(C)cccc3C)CC2=O)c1` (stereo unspecified), for which the inhibition is 2.01%.

As to `Fc1ccc2[nH]c3c(N4CCN(Cc5ccc6c(c5)OCO6)CC4)ncnc3c2c1`, the inhibition is 77.8% (active).

On to `COc1ccccc1N1CCN(/N=C\C(Br)=C\c2ccccc2)CC1`, for which the inhibition was -5.39%.

Consider `COC(C(=O)Nc1ccc(C(C)=O)cc1)c1ccccc1` (stereo unspecified), for which the inhibition was -5.21%.

On to `O=C(NC(Cc1c[nH]c2ccccc12)C(=O)O)/C(=C/c1ccco1)NC(=O)c1ccccc1` (stereo unspecified), for which the inhibition was 3.28%.

For `O=C(O)c1cccc(S(=O)(=O)Nc2ccc(O)cc2Sc2nc3ccccc3s2)c1`, the inhibition is 3.69%.

In the case of `CC(C)n1c(SCC(=O)Nc2ccccc2N2CCCCC2)nc2c1c(=O)n(C)c(=O)n2C`, the inhibition is 58.5% (active).

In the case of `Cc1nc(N2CCOCC2)sc1C(=O)NN`, the inhibition was 7.46%.

Turning to `COC(=O)c1ccc(/C=N/N2C(C)CCCC2C)cc1` (stereo unspecified), the inhibition was 1.84%.

Take `CC(=O)Nc1ccccc1OC(=O)N1CCOCC1`: the inhibition was -2.48%.

With `CN(C)CCCNC(=S)NCc1ccc(Cl)cc1`, the inhibition was -5.52%.

Take `COCC(C)NC(=O)CSc1nc2nn(-c3ccccc3)c(=O)c-2c2n1CCCCC2` (stereo unspecified): the inhibition is 34.5%.

`COc1cc(OC)cc(-c2nnc(N(C)C(=O)c3ccncc3)s2)c1`: the inhibition is -3.83%.

Regarding `Cc1cc(C)c2c(NC(=O)C3CC3)nn(C)c2n1`, the inhibition was -2.35%.

`O=[N+]([O-])c1ccc(Sc2n[nH]c(-c3ccco3)n2)nc1`: the inhibition was 4.36%.

For `CCN(CC(=O)NCCc1ccccc1)S(=O)(=O)c1ccccc1`, the inhibition was 5.3%.

In the case of `COc1ccc(OCC(=O)Nc2ccc(N3CCC(C)CC3)cc2)cc1`, the inhibition was 8.72%.

`CC(=O)N(CCCN(C)C)c1nc2ccc(C)cc2s1`: the inhibition is -6.81%.

Turning to `CC(C)(C)NC(=O)COC(=O)c1cc(Cl)ccc1[N+](=O)[O-]`, the inhibition is 2.68%.

As to `CCc1nnc(NC(=O)c2cccc(S(=O)(=O)N(C)c3ccc(OC)cc3)c2)s1`, the inhibition was -0.19%.

As for `O=C(NCC1CCCO1)C1CCN(C2CCN(C(=O)C3CCCCC3)CC2)CC1` (stereo unspecified), the inhibition is -2.22%.

As to `CCN1CCN(C(=O)c2ccc(CN(c3ccc(C)c(C)c3)S(C)(=O)=O)cc2)CC1`, the inhibition was 3.09%.

On to `COC(=O)C1=C(C)N(C)C(=O)NC1c1ccc([N+](=O)[O-])o1` (stereo unspecified), for which the inhibition was 15.2%.

Consider `COc1ccc(C(=O)Nc2ccc(NC(=O)C(C)C)nc2)cc1`, for which the inhibition is 25.1%.

In the case of `COc1cc(/C=C/C(=O)O)cc(S(=O)(=O)Nc2ccccc2SC)c1OC`, the inhibition was 46.9%.

For the compound `COc1ccccc1CC(NC(C)=O)C(=O)NC1CCN(C(=O)Nc2ccccc2Cl)CC1` (stereo unspecified), the inhibition was -3.45%.

As for `O=C(CCC(=O)c1cccs1)NCc1ccccc1`, the inhibition is -10.9%.

Turning to `CCC(C)(C)n1nnnc1C(c1cccs1)N1CCN(c2nc3ccccc3s2)CC1` (stereo unspecified), the inhibition was 81.4% (active).

On to `CCCCN(C)CCNC(=O)CSCc1ccc(C)cc1`, for which the inhibition was 35.7%.

`Cc1sc2ncnc(Sc3nc4ccccc4s3)c2c1C`: the inhibition was 7.91%.

Take `CCCOc1ccc(C(=O)NCCc2ccccc2)cc1`: the inhibition was 7.66%.

With `CN(C(=O)CSc1nnc(-c2c[nH]c3ccccc23)o1)C1CCS(=O)(=O)C1` (stereo unspecified), the inhibition was 0.33%.

Turning to `CC1Cc2ccccc2N1S(=O)(=O)c1c(N)n(C)c(=O)n(C)c1=O` (stereo unspecified), the inhibition was 99.8% (active).

As to `CCn1cc(C(=O)NCC2CCCO2)c(=O)c2cc(S(=O)(=O)N3CCCCC3)ccc21` (stereo unspecified), the inhibition is 10.9%.

For the compound `COC(=O)c1cc(S(=O)(=O)NC2CCN(Cc3ccccc3)CC2)cn1C`, the inhibition is 79.3% (active).

As to `CCOc1ccc(CN(Cc2ccco2)C(c2cccs2)c2nnnn2C(C)(C)C)cc1` (stereo unspecified), the inhibition is 73% (active).

In the case of `COc1cc(CN(C)Cc2nc3cc(C(F)(F)F)ccc3c(=O)[nH]2)ccc1OC(F)F`, the inhibition was 8.36%.

With `CCOC(=O)c1csc(NC(=O)c2ccc(S(=O)(=O)N3CCCC3)cc2)n1`, the inhibition is 0.83%.

In the case of `CCC1=C/C(=C\c2ccc3c(c2)OCO3)C(=O)S1`, the inhibition is 78.2% (active).

As to `Cc1ccc(C)c(Cn2cnc3c(oc4ccccc43)c2=O)c1`, the inhibition was -7.39%.

As to `Cc1nc(CN2CCN(C(=O)CCc3nnc(Cc4c[nH]c5ccccc45)o3)CC2)cs1`, the inhibition is 0.41%.

On to `CC1CCCN(S(=O)(=O)c2ccc(C(=O)Nc3nnc(-c4ccncc4)o3)cc2)C1` (stereo unspecified), for which the inhibition is 12.2%.

For the compound `COc1ccc(-n2c(C)cc(C(=O)CSc3nnc(-c4cccs4)o3)c2C)cc1`, the inhibition was -4.2%.

For the compound `CSc1ccc(/C=N/N2CCN(Cc3ccccc3Cl)CC2)cc1`, the inhibition was -7.46%.

In the case of `CC1(c2cccc([N+](=O)[O-])c2)CC(C)(C)N(C(=O)c2ccccc2)c2ccccc21` (stereo unspecified), the inhibition was 22.4%.

As for `O=C(NCc1ccccn1)c1cc(Br)ccc1Cl`, the inhibition was 17.5%.

Consider `CCSC1=NCCN1S(=O)(=O)c1ccc(F)cc1`, for which the inhibition was -0.73%.

For `Cc1nn(CC(=O)Nc2ccc3c(c2)OCO3)c(C)c1[N+](=O)[O-]`, the inhibition was 7.29%.

Regarding `CCO[C@H]1OC(C(=O)N2CCN(Cc3ccccc3)CC2)=C[C@@H](c2cn(C(C)=O)c3ccccc23)[C@@H]1CCCO`, the inhibition is 71.4% (active).

Take `CCOC(=O)/C(=C\c1ccc([N+](=O)[O-])cc1)C(=O)c1cc(C(C)=O)c(Nc2ccccc2)s1`: the inhibition is 101% (active).

As for `Cc1ccc(C2NC(C(=O)O)CS2)cc1` (stereo unspecified), the inhibition is -9.29%.

Turning to `N/C(Cc1ccc([N+](=O)[O-])cc1)=N\OC(=O)C1CCCCC1`, the inhibition is -4.63%.

With `CCn1c(SCc2ccccc2)nc2c(c1=O)SCC2`, the inhibition is -0.56%.

Take `CN1/C(=C\C(=O)c2cccnc2Cl)C(C)(C)c2ccccc21`: the inhibition was 55.5% (active).

On to `C/C(=N/Nc1ccc(Cl)cc1)c1cnnc(-c2ccccc2)n1`, for which the inhibition is 2.35%.

For the compound `CNC(=S)Nc1ccc([N+](=O)[O-])cc1`, the inhibition is 6.53%.

In the case of `Cc1cc2ccccc2n1CCC(=O)O`, the inhibition is -7.95%.

As for `CCN(CC)CCNc1ccc(Cl)cc1[N+](=O)[O-]`, the inhibition is 52.1% (active).

As for `Cc1cc(C(C)(C)C)cc(S(=O)(=O)Nc2ccc(C(=O)O)cc2)c1C`, the inhibition was -3.3%.

Take `O=C(Nc1cccc(O)c1)c1ccc(C(=O)c2ccccc2)o1`: the inhibition was 26.7%.

Regarding `CCn1nc(C)cc1C(=O)N1CCCC(C(=O)c2cccc(OC)c2)C1` (stereo unspecified), the inhibition was -7.56%.

With `COc1ccc(CN(C)C(=S)Nc2ccc(Cl)cc2Cl)cc1`, the inhibition was 4.79%.

As for `CCOC(=O)Nc1sc(C(=O)N(C)C)c(C)c1C(=O)OCC`, the inhibition was 7.28%.

Turning to `COc1ccc(NC(=O)N2CCCC(c3nc(-c4ccc(F)cc4)no3)C2)cc1` (stereo unspecified), the inhibition was -5.76%.

As for `CCOc1ccc(N(CC(=O)NCCc2ccc(OC)cc2)S(C)(=O)=O)cc1`, the inhibition is -6.74%.

As to `COc1cccc(-c2ccc(SCC(=O)N3CCN(c4ccccc4)CC3)nn2)c1`, the inhibition was 4.58%.

As for `CCCNS(=O)(=O)c1ccc(CCC(=O)N2CCCC2)cc1`, the inhibition was 1%.

As for `Cn1c(=O)c(=O)n(C)c2cc(S(=O)(=O)NCCc3ccccc3)ccc21`, the inhibition was 18.8%.

`Cc1cnc(C(=O)OCC(=O)NCCCc2ccccc2)cn1`: the inhibition was -4.28%.

With `COc1cc(OC)c(/C=N/NC(=O)c2ccc([N+](=O)[O-])cc2)cc1Br`, the inhibition was -7.92%.

Turning to `Cc1nc(N=C(N)N)nc2c(C)cccc12`, the inhibition is 99.5% (active).

As to `CCCCC(=O)Nc1ccc2c(c1)OCCO2`, the inhibition was 1.71%.

For `COc1ccc(C(=O)C2CCCN(C(=O)c3cc4nc(C)cc(C)n4n3)C2)cc1F` (stereo unspecified), the inhibition was 57.3% (active).

For `COc1cccc(Cn2cnc3c([N+](=O)[O-])c(C)c(C)cc32)c1`, the inhibition was 12.1%.

`CCCNC(=O)NC(=O)COC(=O)CC(NC(N)=O)c1ccc(Cl)cc1` (stereo unspecified): the inhibition is 56.2% (active).

As to `CCOc1ccc(-c2ccc(SCC(=O)N3CCOCC3)nn2)cc1`, the inhibition was -2.79%.

As to `N#Cc1c(N)nc2c3c(sc(=N)c2c1N)NC(=O)CC3c1ccccc1Cl` (stereo unspecified), the inhibition was 75.7% (active).

On to `COC(=O)c1nc2ccccc2s1`, for which the inhibition is -8.95%.

For `FC(F)(F)c1cccc(Cc2noc(CN3CCC(N4CCCCC4)CC3)n2)c1`, the inhibition was 82.7% (active).

As for `CS(=O)(=O)Nc1cccc(-c2cn3ccccc3n2)c1`, the inhibition was -2.73%.

Consider `CC(C)c1nccn1S(=O)(=O)c1cc([N+](=O)[O-])ccc1Cl`, for which the inhibition was 25.1%.

`COc1ccc(/C=N/NC(=O)C(C)N(c2ccc(OC)cc2)S(C)(=O)=O)cc1` (stereo unspecified): the inhibition is 4.55%.

For `O=C(CC1C(=O)NCCN1Cc1ccc(-c2ccccc2)cc1)NCC1CCOCC1` (stereo unspecified), the inhibition is 2.89%.

For the compound `CC1=C(C(=O)N(C)C)C(c2ccccc2OC(F)F)NC(=O)N1` (stereo unspecified), the inhibition was -4.21%.

As for `O=C(CSc1ncnc2c1nnn2Cc1ccc(F)cc1)NC1CCCC1`, the inhibition was -6.62%.

For the compound `COc1ccc(/C(=N\O)c2nccc3cc(OC)c(OC)cc23)cc1OC`, the inhibition is 3.01%.

Regarding `Cc1ccc(CN2CCN(Cc3ccc(OCCO)cc3)CC2CCO)o1` (stereo unspecified), the inhibition was -4.28%.

On to `CCCCn1c(=S)[nH]c2cc(S(=O)(=O)N3CCCCC3)ccc21`, for which the inhibition was 96.4% (active).

On to `COc1ccc(C(=O)NC(=S)Nc2ccc(Cl)cn2)cc1OC`, for which the inhibition is -4.99%.

Regarding `Cn1nnnc1NCc1ccc(Cl)c(Cl)c1`, the inhibition is 6.1%.

With `COCn1c(COc2ccccc2)nc2ccccc21`, the inhibition was 1.65%.
